In PubChem BioAssay AID588511 (Johns Hopkins Ion Channel Center, 2011):
Among all 310,000 compounds or so, about 3,600 (1.2%) were called active.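 Rule for the calls: active = ratio plate-corrected score three or more library SD toward inhibition, starting fluorescence score within five deviations; inactive = the rest.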 This excerpt belongs to a sample that is enriched for actives.

target: Anoctamin-1 (Mus musculus) (UniProt Q8BHY3); experiment: TMEM16A chloride channel inhibitors, primary screen, cell-based, HTS (AID 588511); details: HEK293 TMEM16A/YFP iodide influx fluorescence, ionomycin; at 10 µM;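 for normalized B-score (activity score, 25-100; higher = stronger inhibition): score derived from kinetic fluorescence span divided by baseline fluorescence per well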
Sequence (Q8BHY3 whole entry, looked up): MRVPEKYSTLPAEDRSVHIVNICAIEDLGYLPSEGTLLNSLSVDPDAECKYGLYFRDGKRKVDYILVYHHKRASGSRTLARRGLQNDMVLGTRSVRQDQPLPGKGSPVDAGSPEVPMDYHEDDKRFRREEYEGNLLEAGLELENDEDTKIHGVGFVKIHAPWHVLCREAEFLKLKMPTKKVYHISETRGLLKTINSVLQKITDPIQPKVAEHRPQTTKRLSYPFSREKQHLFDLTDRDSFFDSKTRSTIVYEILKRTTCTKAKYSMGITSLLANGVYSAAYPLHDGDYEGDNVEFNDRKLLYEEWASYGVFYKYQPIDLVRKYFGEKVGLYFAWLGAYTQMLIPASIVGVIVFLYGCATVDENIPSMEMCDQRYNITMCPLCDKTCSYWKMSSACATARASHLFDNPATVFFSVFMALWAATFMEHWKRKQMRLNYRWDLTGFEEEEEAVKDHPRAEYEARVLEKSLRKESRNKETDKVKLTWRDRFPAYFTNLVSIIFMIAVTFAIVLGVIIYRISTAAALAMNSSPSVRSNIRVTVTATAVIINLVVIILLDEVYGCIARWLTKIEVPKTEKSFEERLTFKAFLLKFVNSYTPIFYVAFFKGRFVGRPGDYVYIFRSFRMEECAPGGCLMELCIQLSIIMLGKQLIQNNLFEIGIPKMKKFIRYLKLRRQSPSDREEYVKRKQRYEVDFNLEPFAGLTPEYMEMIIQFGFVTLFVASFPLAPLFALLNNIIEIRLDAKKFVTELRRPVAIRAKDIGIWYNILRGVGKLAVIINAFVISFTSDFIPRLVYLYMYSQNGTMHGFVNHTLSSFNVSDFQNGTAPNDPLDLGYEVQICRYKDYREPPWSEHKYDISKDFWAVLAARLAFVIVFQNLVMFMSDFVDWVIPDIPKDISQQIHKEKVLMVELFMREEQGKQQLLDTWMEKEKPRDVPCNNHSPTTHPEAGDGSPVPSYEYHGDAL

SMILES | normalized B-score (activity score, 25-100; higher = stronger inhibition)
COc1ccc(NC(=S)NCc2cccs2)c(OC)c1 | inactive
O=C(Nc1nc(-c2ccc3c(c2)OCO3)cs1)c1ccncc1 | 100 (active)
COc1cc(SC#N)ccc1N=Cc1c(C)[nH]n(-c2ccc(C)cc2)c1=O | inactive
Cc1c(C(=O)Nc2ccccn2)oc2ccc(Br)cc12 | inactive
Cc1cc(C)cc(NS(=O)(=O)c2ccc(Oc3ncc(C(F)(F)F)cc3Cl)cc2)c1 | 25 (active)
CCCc1ccc(-c2csc(NC(=O)Cc3cccs3)n2)cc1 | inactive
CCCc1cc(=S)n2c([nH]c3ccccc32)c1C#N | 25 (active)
CC(C)Nc1nnc(SCC(=O)/C=C2\N(C)c3ccccc3C2(C)C)s1 | inactive
CC(=O)NCCc1ccc(S(=O)(=O)Nc2ccc(C)c(S(=O)(=O)N3CCOCC3)c2)cc1 | inactive
Oc1c(Cl)cc(Cl)c(Cl)c1Cc1c(O)c(Cl)cc(Cl)c1Cl | 100 (active)
CCCCC(=O)NNC(=S)NC(=O)C(c1ccccc1)c1ccccc1 | 25 (active)
CN(C)/N=C/c1cc(Cl)cc([N+](=O)[O-])c1O | inactive
CCSc1nnc(-c2cc3c(s2)-c2ccccc2CC3)o1 | inactive
CCn1cc(CN2CCC(C(=O)Nc3cccc(-c4cccc(Cl)c4)c3)CC2)cn1 | inactive
Cc1ccc2c(c1)N(CC(=O)N1CCCc3ccccc31)C(=O)C(C)O2 (centres undefined) | 100 (active)
COC(=O)c1c(C)c(C)nc(N)c1C#N | inactive
CCOC(=O)C1CCN(S(=O)(=O)c2c(C)noc2C)CC1 | inactive
S=C(NN=C1CCN(Cc2ccccc2)CC1)NC1CCCCC1 | inactive
Cc1occc(=O)c1OCc1ccc(F)cc1 | inactive
COc1cccc(C(=O)NNS(=O)(=O)c2ccc(F)cc2)c1 | inactive
CCN(CC)S(=O)(=O)c1ccc(N(C)CCc2ccc(OC)c(OC)c2)nc1 | inactive
C=CCSc1nsc(NC(=O)Nc2cccc(C(C)=O)c2)n1 | 100 (active)
O=C(N/N=C/c1ccc([N+](=O)[O-])o1)c1cccc(S(=O)(=O)N2CCOCC2)c1 | inactive
Cc1ccc(-c2csc(-c3c[nH]c4ccccc34)n2)cc1 | 100 (active)
CC(C)NC(=O)NCCCCCCS(C)=O (centres undefined) | inactive

SMILES | normalized B-score (activity score, 25-100; higher = stronger inhibition)
CCCc1nc(SCC(=O)N2CCCC2)c2c(=O)n(C)c(=O)n(C)c2n1 | inactive
CCOC(=O)Cc1c(C)nc2c(C#N)c(C)nn2c1C | inactive
Cc1ccc(-c2csc(-c3cc(C)on3)n2)cc1 | inactive
CNS(=O)(=O)c1cnccc1N1CCN(c2cccc(C)c2)CC1 | inactive
COc1cc(N2C(=O)CC3(CCCC3)CC2=O)cc(OC)c1OC | inactive
O=C(CSc1ncn[nH]1)Nc1nc(-c2cccc([N+](=O)[O-])c2)cs1 | inactive
O=C(Nc1nc2ccc([N+](=O)[O-])cc2s1)c1ccc(S(=O)(=O)N2CCCc3ccccc32)cc1 | 100 (active)
CC(NC(=O)c1ccco1)C(=O)Nc1nc(-c2ccccn2)cs1 (centres undefined) | 100 (active)
CC(C)(C)c1ccc(CCC2OCC(CN3CCOCC3)O2)cc1 (centres undefined) | inactive
O=C(CN1C(=O)S/C(=C\c2ccccc2F)C1=O)NCCCn1ccnc1 | inactive
O=S(=O)(Nc1ccccc1Br)c1cccs1 | inactive
Cc1cc(NC(=O)[C@H](C)NC(=O)c2ccco2)ccc1Br | inactive
CCOc1ccc(S(=O)(=O)N2CCCC(C(=O)N3CCC(C(N)=O)CC3)C2)cc1Cl (centres undefined) | inactive
COc1ccc(S(=O)(=O)N2CCN(C(=S)NCC3CCCO3)CC2)cc1OC (centres undefined) | inactive
C=C(C)C(=O)Nc1cccc(C(C)=O)c1 | inactive
Cc1cc(C)n(CC(=O)Nc2ccc([N+](=O)[O-])cc2)n1 | inactive
Cc1[nH]n(-c2ccccc2)c(=O)c1/C=N/NC(=O)c1ccoc1C | inactive
COc1ccc(CCNC(=O)c2nnc(CS(=O)(=O)c3ccccc3)o2)cc1OC | inactive
O=C(C1CC1)N1CCN=C1SCc1ccc(Cl)cc1 | inactive
Clc1ccc(-c2nnc(SCc3nc4ccccc4s3)o2)cc1 | inactive
CCC1CCCCN1C(=S)Nc1ccc(SC(F)F)cc1 (centres undefined) | inactive
COc1ccc(Nc2nc(N)nc(CSC(=S)N3CCC(C)CC3)n2)cc1 | inactive
O=C(Nc1nc2c(F)cc(F)cc2s1)C1COc2ccccc2O1 (centres undefined) | inactive
CCCOn1c(-n2nc(C)cc2C)nc2ccccc2c1=O | inactive
CCN(CC)S(=O)(=O)c1ccc(N(C)Cc2ccc(C(F)(F)F)cc2)nc1 | 100 (active)

SMILES | normalized B-score (activity score, 25-100; higher = stronger inhibition)
COc1ccc(C(=O)OCC(=O)Nc2ccc3[nH]c(=O)[nH]c3c2)c(OC)c1OC | inactive
Cc1ccc(C(=O)CSc2ccccc2C(=O)O)cc1 | inactive
CC1CN(C(=S)Nc2cccc(F)c2)CC(C)O1 (centres undefined) | inactive
Cc1c(C(=O)NC(=S)NCc2cccnc2)oc2ccccc12 | inactive
CC1(C)CC(N2CCN(C(c3ccccc3)c3ccccc3)CC2)=CC(=[N+]2CCCCC2)C1 | 100 (active)
O=C(C1CCN(S(=O)(=O)c2ccc(Br)s2)CC1)N1CCN(c2ccccc2)CC1 | inactive
Cc1cnc(NC(=O)c2ccccn2)s1 | inactive
Cc1ccc(NC(=O)C2CC(=O)N(c3ccc4c(c3)OCCO4)C2)cc1S(=O)(=O)N1CCCCCC1 (centres undefined) | 25 (active)
C[C@H]1CCC(=O)N([C@H](CSc2ccccc2)Cc2ccccc2)CC1 | 25 (active)
O=C(CC(O)(C(F)(F)F)C(F)(F)F)Nc1ccc(Cl)c(Cl)c1 | 100 (active)
CCCN1CC=C2C(C#N)=C(N)C(C#N)(C#N)C(c3cc(OC)ccc3OC)C2C1 (centres undefined) | inactive
CC(=O)Nc1ccc(C(=O)OCC(=O)Nc2ccc([N+](=O)[O-])cc2C(F)(F)F)cc1 | inactive
CCC(C(=O)NCc1cccnc1)n1nc(C)c2sc3ccccc3c2c1=O (centres undefined) | inactive
COc1ccc(-c2c(-c3ccc(OC)cc3O)nc(C)nc2C(F)(F)F)cc1 | inactive
CCOC(=O)[C@H]1[C@H]2COc3ccc(Cl)cc3[C@@H]2N2C(=O)c3cc(C)ccc3NC(=O)[C@@]12C | inactive
Cc1cccc(N=C2SC(C)CN2C(=O)CN2C(=O)NC3(CCCC3)C2=O)c1 (centres undefined) | inactive
COC(C[C@@H](O)C[C@@H](O)[C@H](C)OCc1ccccc1)OC | inactive
Cc1[nH]n(-c2cccc(Cl)c2)c(=O)c1/C=N/n1c(C)nc2ccccc2c1=O | inactive
N#Cc1nc(COc2ccc(-c3ccccc3)cc2)oc1NCc1cccnc1 | 100 (active)
N#Cc1c(-c2ccc(F)cc2)nc(-c2ccccc2)[nH]c1=O | inactive
CN(c1ccccc1)S(=O)(=O)c1ccc(Cl)c(C(=O)OCC(N)=O)c1 | inactive
CC1CCN(C(=O)c2ccc(CSc3ccc(Cl)cc3)cc2)CC1 | 25 (active)
CCOC(=O)N1CC=C2C(C#N)=C(N)C(C#N)(C#N)[C@H](c3cccs3)[C@H]2C1 | 25 (active)
COc1cc(OC)c(S(=O)(=O)Nc2ccccc2C(=O)O)cc1S(=O)(=O)Nc1ccccc1C(=O)O | inactive
COC(=O)CNS(=O)(=O)c1ccc(OC)cc1 | inactive

SMILES | normalized B-score (activity score, 25-100; higher = stronger inhibition)
CC1CCN(C(=O)c2cccc(S(=O)(=O)N3CCCc4ccccc43)c2)CC1 | inactive
CC(=O)N1c2ccc(S(=O)(=O)N3CCCC(C(=O)Nc4cccc(Cl)c4)C3)cc2CC1C (centres undefined) | inactive
CCOn1c(=O)c(=O)n(O)c2ccccc21 | inactive
COc1ccc(C(C#N)(CC(=O)O)c2cnccn2)cc1OC (centres undefined) | inactive
Cc1ccc(C2C3=C(Nc4[nH]n(-c5ccccc5)c(=O)c42)c2ccccc2C3=O)cc1 (centres undefined) | inactive
Cc1ccc(NC(=O)CN(C)CC(=O)Nc2cccc(F)c2)cc1[N+](=O)[O-] | 100 (active)
COc1ccc(CCN2CC(C(=O)NCCN3CCNC3=O)CCC2=O)cc1 (centres undefined) | inactive
CCC(=O)c1ccc(OCC(=O)Nc2ccc3nc(C)sc3c2)cc1 | inactive
CO/N=C/CC(=O)c1ccc(OC)cc1 | inactive
S=c1[nH]nc(NCCc2ccccc2)s1 | inactive
COc1cc(OC)cc(C(=O)NNC(=O)CNC(=O)c2ccc(Br)o2)c1 | inactive
N#CC1=C(SCc2ccccc2)NC(=O)C(C#N)C12CCCC2 (centres undefined) | 25 (active)
CCOc1ccc(NC(=O)CCCCCN2C(=O)[C@@H]3Cc4ccccc4CN3C2=O)cc1 | inactive
COc1ccc(S(=O)(=O)N(CCCN2CCCC2=O)Cc2cc3c(C)ccc(C)c3[nH]c2=O)cc1 | inactive
NC(=O)c1c(Nc2nc3c(F)cccc3s2)sc2c1CCCC2 | 25 (active)
Cc1cc(C)c(-c2c(O)c3ccccc3n(C)c2=O)c(C)c1 | inactive
Cc1ccc(CNS(=O)(=O)CCNC(=O)c2ccccc2)cc1 | inactive
CC(C)Cn1cnc2c1c(=O)n(CC(=O)NN)c(=O)n2Cc1ccccc1 | inactive
COc1ccc(C2C(C(C)=O)=C(O)C(=O)N2c2nccs2)cc1 (centres undefined) | inactive
Cn1ccnc1-c1nnn(-c2ccc(F)cc2)n1 | inactive
CCOc1ncccc1C(=O)N(C)CC(=O)Nc1ccc(F)cc1 | inactive
COC(=O)c1cc(OCC(=O)NC2CCCc3ccccc32)cc(C(=O)OC)c1 (centres undefined) | inactive
COc1cc(NC(=O)C2=CC(c3ccco3)=NS(=O)(=O)N2C)cc(OC)c1OC | inactive
CC1CC(C)(C)n2c(O)c(N=NC(N)=S)c3cccc1c32 (centres undefined) | inactive
